# IDE exosite inh = insulin-degrading enzyme (human) exo-site inhibition; 6.3% of 17,000 active; z-score at 20 µM; P14735; purified IDE, FL-6b probe fluorescence polarization; stronger effect = lower value;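 active = z-score of -3 or lower, meaning strong loss of probe binding signal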;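 also: His-tagged human IDE residues 42-1019 made in E. coli with 30 nM FL-6b probe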
# Target sequence (P14735 42-1019 limits assumed): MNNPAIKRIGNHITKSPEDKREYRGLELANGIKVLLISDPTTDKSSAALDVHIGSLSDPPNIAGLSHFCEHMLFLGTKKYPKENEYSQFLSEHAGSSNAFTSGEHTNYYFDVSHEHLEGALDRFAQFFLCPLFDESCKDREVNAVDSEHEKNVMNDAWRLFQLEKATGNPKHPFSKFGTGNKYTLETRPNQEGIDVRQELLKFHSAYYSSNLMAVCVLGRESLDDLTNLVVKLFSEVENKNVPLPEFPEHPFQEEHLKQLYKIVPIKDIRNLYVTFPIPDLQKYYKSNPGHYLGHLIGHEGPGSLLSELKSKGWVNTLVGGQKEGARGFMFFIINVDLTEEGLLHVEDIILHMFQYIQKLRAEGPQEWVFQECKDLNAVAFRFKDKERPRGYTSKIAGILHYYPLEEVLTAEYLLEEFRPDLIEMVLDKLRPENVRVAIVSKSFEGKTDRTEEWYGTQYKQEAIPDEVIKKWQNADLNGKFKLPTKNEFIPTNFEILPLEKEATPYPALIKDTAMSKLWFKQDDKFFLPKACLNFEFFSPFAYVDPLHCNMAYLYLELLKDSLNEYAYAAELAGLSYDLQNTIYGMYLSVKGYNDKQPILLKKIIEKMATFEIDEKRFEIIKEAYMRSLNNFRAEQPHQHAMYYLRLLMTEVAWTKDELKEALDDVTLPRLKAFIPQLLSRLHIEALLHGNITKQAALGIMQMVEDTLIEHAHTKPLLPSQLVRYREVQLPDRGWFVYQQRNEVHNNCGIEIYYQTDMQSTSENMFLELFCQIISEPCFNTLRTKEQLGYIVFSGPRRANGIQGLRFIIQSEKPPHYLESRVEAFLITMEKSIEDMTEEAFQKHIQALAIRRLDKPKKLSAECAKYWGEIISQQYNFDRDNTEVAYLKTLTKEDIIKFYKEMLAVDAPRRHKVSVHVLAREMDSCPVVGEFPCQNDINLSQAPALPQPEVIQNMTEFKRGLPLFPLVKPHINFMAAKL
# * marks the source's active call; other numbers are inactive results. Many of the other results were omitted from the sample, so hits are more common in it than they were.
SMILES,IDE exosite inh
N#C[C@H]1[C@@H](c2ccc(C3=CCCCC3)cc2)[C@H](CO)N1S(=O)(=O)c1ccccc1,-0.0746
N#C[C@@H]1[C@@H](c2ccc(-c3ccccc3F)cc2)[C@@H](CO)N1C(=O)C1CCC1,1.22
C[C@H]1CN([C@@H](C)CO)C(=O)Cc2cc(NC(=O)Nc3ccc(F)cc3)ccc2O[C@@H]1CN(C)S(C)(=O)=O,1.44
COc1cccc(C#Cc2ccc([C@@H]3[C@H](C#N)N(C(=O)C4CCC4)[C@H]3CO)cc2)c1,4.18
N#C[C@H]1[C@H](c2ccc(C#Cc3ccccc3F)cc2)[C@@H](CO)N1C(=O)c1cccnc1,-5.46*
O=C(C[C@H]1C=C[C@H](NS(=O)(=O)c2ccc(F)cc2)[C@@H](CO)O1)N1CCc2ccccc2C1,1.08
CC(C)C#Cc1ccc([C@H]2[C@@H](CO)N3CCCCN(C(=O)c4ccc5c(c4)OCO5)C[C@@H]23)cc1,0.95
N#C[C@@H]1[C@H](c2ccccc2)[C@@H](CO)N1C(=O)Cc1ccccc1,-0.555
O=C(c1ccccn1)N1CC(=O)N2[C@H](C1)[C@H](c1ccc(-c3cccc(F)c3)cc1)[C@@H]2CO,3.08
CC(C)CC#Cc1ccc([C@H]2[C@@H](CO)N3C(=O)CN(S(=O)(=O)c4cccc(F)c4)C[C@@H]23)cc1,-0.33
COc1ccccc1-c1ccc([C@H]2[C@H]3CN(C(=O)c4ccncc4)CCCCN3[C@H]2CO)cc1,0.953
O=C(NC1CCCC1)N1CCCCN2[C@H](C1)[C@@H](c1ccc(/C=C/c3ccccc3)cc1)[C@@H]2CO,-9.59*
O=C(C[C@H]1C=C[C@@H](NC(=O)Nc2ccc3c(c2)OCO3)[C@@H](CO)O1)NCCCN1CCOCC1,0.392
O=C(Cc1ccccn1)N1CC(=O)N2[C@@H](CO)[C@@H](c3ccc(-c4ccccc4)cc3)[C@@H]2C1,-5.63*
O=C(CN1CCOCC1)N1CC(=O)N2[C@H](CO)[C@@H](c3ccc(-c4cccc(F)c4)cc3)[C@@H]2C1,-1.92
O=C(Nc1cccc(Cl)c1)N[C@@H]1CC[C@@H](CCn2cc(Cc3ccccc3)nn2)O[C@@H]1CO,1.96
O=C(Nc1ccccc1F)N1CCCCN2[C@H](CO)[C@@H](c3ccc(/C=C/c4ccccc4)cc3)[C@H]2C1,-1.74
N#C[C@H]1[C@H](c2ccccc2-c2ccccc2)[C@@H](CO)N1C(=O)Cc1cccnc1,1.51
CO[C@H](CN(C)C(=O)C1CCOCC1)[C@@H](C)CN([C@H](C)CO)S(=O)(=O)c1ccccc1,-0.247
CC(=O)N1[C@H](CO)[C@@H](c2ccccc2)[C@H]1CN(CC1CCC1)C(=O)CN(C)C,-0.194
CC(C)(O)C#Cc1ccc([C@H]2[C@H](CO)N3CCCCN(C(=O)c4ccc(F)cc4)C[C@@H]23)cc1,-0.522
N#Cc1cccc(-c2ccc(C3[C@H]4CNC[C@@H]3N4S(=O)(=O)c3ccc(F)cc3)cc2)c1 (stereo partly drawn),1
O=C(NC1CCCCC1)N1CC(=O)N2[C@H](C1)[C@H](c1ccc(/C=C/c3ccccc3)cc1)[C@@H]2CO,-3.89*
N#C[C@@H]1[C@@H](c2ccc(-c3ccccc3F)cc2)[C@H](CO)N1C(=O)C1CC1,-3.11*
COc1ccccc1-c1ccc2c(c1)O[C@H](CN(C)CC1CCOCC1)[C@H](C)CN([C@@H](C)CO)S2(=O)=O,0.662
SMILES,IDE exosite inh
OC[C@H]1[C@H](c2ccc(C#Cc3ccccc3)cc2)[C@H]2CN(CC3CCOCC3)CCCCN21,-0.67
CS(=O)(=O)Nc1ccc2c(c1)[C@H]1C[C@H](CC(=O)NCc3cc(F)ccc3F)O[C@H](CO)[C@H]1O2,1.27
Cc1ccccc1-c1ccc([C@@H]2[C@H](CO)N3CCCCN(CC4CCOCC4)C[C@@H]23)cc1,-5.49*
Cc1ccccc1-c1ccc([C@@H]2[C@H](CO)N3CCCCN(CC4CC4)C[C@@H]23)cc1,-9.61*
CN(C)CC(=O)N1[C@@H](CO)[C@@H](c2ccccc2)C12CN(C(=O)c1ccc(F)cc1)C2,1.64
CN1CCCCN2[C@H](CO)[C@H](c3ccc(C#Cc4ccccc4F)cc3)[C@@H]2C1,-5.51*
C/C=C/c1ccc([C@H]2[C@@H](CO)N(C(C)=O)[C@H]2CNC(=O)NCCC)cc1,1.98
CC(=O)N1[C@H](CO)[C@H](c2ccccc2)[C@H]1CN(C)S(=O)(=O)c1ccccc1,-2.59
CN(C)Cc1cn(CC[C@H]2CC[C@@H](NC(=O)Cc3cccnc3)[C@H](CO)O2)nn1,0.0128
COc1ccc2c3c([nH]c2c1)[C@H](CO)N(C(=O)Nc1ccc(F)cc1)CC31CCN(C(=O)c2ccccc2F)CC1,-0.515
N#C[C@H]1N[C@@H](CO)[C@H]1c1ccc(C#CC2CCCCC2)cc1,-0.589
COc1ccc(NC(=O)N2[C@@H]3CNC[C@H]2C3c2ccc(-c3cccc(C(=O)N(C)C)c3)cc2)cc1 (stereo partly drawn),0.852
O=C(CC1CC1)N1CC2(C1)[C@@H](c1ccccc1)[C@@H](CO)N2Cc1ccccn1,0.787
COCCNC(=O)[C@H]1[C@H](CO)[C@H]2Cn3c(ccc(-c4ccc(F)cc4)c3=O)[C@@H]1N2C(=O)NC(C)C,0.617
N#C[C@H]1[C@@H](c2ccc(-c3ccncc3)cc2)[C@@H](CO)N1C(=O)C1CCC1,1.71
COc1cccc(C#Cc2ccc([C@H]3[C@@H](CO)N4C(=O)CN(C(=O)c5ccccc5)C[C@@H]34)cc2)c1,0.742
C[C@H](CO)N1C[C@H](C)[C@@H](CN(C)Cc2ccc(C(F)(F)F)cc2)OCCCC[C@H](C)Oc2ccc(NC(=O)Nc3cccc4ccccc34)cc2C1=O,0.633
COc1cccc(NC(=O)N2[C@@H](CO)[C@H](c3ccccc3)[C@@H]2CNCC(C)C)c1,-0.161
COc1ccccc1CNC(=O)C[C@@H]1C[C@H]2c3cc(NC(=O)C4CCC4)ccc3O[C@H]2[C@@H](CO)O1,-1.11
COc1cccc(-c2ccc([C@@H]3[C@@H](CO)N4CCCCN(C(=O)c5ccc(F)cc5)C[C@H]34)cc2)c1,-1.66
Cc1ccc(-c2ccc([C@@H]3[C@H]4CN(C(=O)c5cccnc5)CC(=O)N4[C@H]3CO)cc2)cc1,-3.59*
Cn1cnc(S(=O)(=O)N2CCCCN3[C@H](CO)[C@H](c4ccc(C#CC5CCCC5)cc4)[C@@H]3C2)c1,-0.756
O=C(Cc1ccncc1)N1C[C@@H]2N[C@H](C1)C2c1ccc(-c2ccccc2)cc1 (stereo partly drawn),-3.06*
O=C(C[C@@H]1CC[C@@H]2NC[C@H](O)COC[C@H]2O1)N1CCc2ccccc2C1,0.14
CN1C(=O)c2cc(NC(=O)Nc3ccc(Cl)cc3)ccc2OC[C@H]2O[C@@H](CC(=O)NCCN3CCCCC3)CC[C@H]21,0.0604
SMILES,IDE exosite inh
O=C(c1ccccn1)N1CC(=O)N2[C@@H](CO)[C@@H](c3ccc(C#CCc4ccccc4)cc3)[C@@H]2C1,-4.66*
CCc1csc(N2[C@H](CO)[C@H](c3ccc(-c4ccc(F)cc4)cc3)[C@@H]2C#N)n1,0.265
CCCNC(=O)N1CC(=O)N2[C@H](C1)[C@@H](c1ccc(C#Cc3ccc(F)cc3)cc1)[C@@H]2CO,1.16
CCC(=O)N(C)C[C@H]1[C@@H](c2ccc(-c3ccc(F)cc3)cc2)[C@@H](CO)N1C(C)=O,1.06
CCC(=O)NC[C@H]1[C@H](c2ccccc2)[C@H](CO)N1C(=O)C1CC1,3.77
COc1cccc(C(=O)Nc2ccc3c(c2)C(=O)N(C)[C@H]2CC[C@@H](CC(=O)N[C@@H](C)c4ccccc4)O[C@@H]2CO3)c1,-6.99*
CO[C@@H]1CN(C)C(=O)c2cc(NC(=O)c3ccc(F)cc3)ccc2OC[C@H](C)N(C(=O)CC2CC2)C[C@H]1C,2.12

# Screening data (PubChem)
